This is a sample that favours compounds with a hit; in the whole collection about 2% have one here.
aSyn yeast inh – inhibitors of alpha-synuclein toxicity in yeast; Yeast expressing alpha-synuclein, growth rescue, BacTiter-Glo, 24 h; Potency, µM (highest dose often 46.1 µM), most hits filed as activators; 370,000 compounds, 0.14% hits; AID 652106; further: nearly all actives have a fitted effect of over 65% in size
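Galactose-induced alpha-syn yeast (OD600=0.02, raffinose-pregrown) + pinned cpd, 24 hr, 30 deg C; growth by BacTiter-Glo luminescence. Growth restoration scores as activation.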
TDP43 rescue – inhibitors of TDP-43 toxicity in yeast. Potency, µM (highest dose often 46.1 µM), usual class: activators. TDP-43 expressing yeast growth rescue, BacTiter-Glo, 24 h. 410,000 compounds, 1.8% hits; further: nearly all actives have a fitted effect of over 50% in size
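Galactose-induced TDP-43 yeast, OD600=0.02, compound pinned; 24 hr, 30 deg C; BacTiter-Glo luminescence for growth. Inhibitors of TDP-43 toxicity read as activators.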
LDHA inh – LDHA (human) enzyme inhibition; P00338; AID 1347041; 480,000 compounds, 0.15% hits; activity change, % (values are at about 110 or 230 µM); purified LDHA, NADH/diaphorase-resazurin fluorescence; active compounds read low; in the data active means activity change below about -30%; inconclusive means mostly about -25% to -30%
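Remaining NADH was detected by diaphorase (0.133 mg/mL) converting 37 µM resazurin to fluorescent resorufin, read at 0 and 20 minutes. The preceding 5-minute room-temperature reaction used 2 nM LDHA, 0.2 mM sodium pyruvate and 0.06 mM NADH at pH 7.4.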
FUS yeast rescue – suppressors of FUS proteinopathy in yeast. S. cerevisiae FUS-expressing, growth rescue, OD600, 24 h. Potency, µM (series often up to 76.6 µM), usual class: activators. 390,000 compounds, 0.24% hits. AID 1347120; further: nearly all actives have a fitted effect of over 55% in size
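Yeast FUS proteinopathy model; galactose-induced FUS (2%), starting OD 0.005. Cpds in dilution series, 24hr, 30C, 99% humidity. Abs 600 nm growth. Pos ctrl CP55940 (top 92uM final); neg ctrl DMSO.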
Abeta yeast res – A-beta toxicity reversal in yeast; AID 1347071; Potency, µM (highest dose often 46.1 µM), most hits filed as activators; yeast expressing A-beta42, growth rescue, OD600, 48 h; response scale: 0% DMSO, 100% iron-clioquinol control; 410,000 compounds, 0.063% hits; further: nearly all actives have a fitted effect of over 55% in size
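Yeast A-beta toxicity model in growth medium with pinned compounds, 48 h at 30 C; growth read as absorbance at 600 nm. Normalized to FeCl3/clioquinol equimolar mix (positive) and DMSO (negative).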
IDH1 R132H inh – inhibitors of human mutant IDH1 R132H; O75874; IDH1-R132H enzyme, NADPH consumption, diaphorase/resazurin fluorescence; Potency, µM (titrated, usually from 76.6 µM), hits mostly inhibitors; 390,000 compounds, 0.093% hits; further: nearly all actives have a fitted effect of over 65% in size
Target sequence (O75874 whole entry R132H, stated change not applied): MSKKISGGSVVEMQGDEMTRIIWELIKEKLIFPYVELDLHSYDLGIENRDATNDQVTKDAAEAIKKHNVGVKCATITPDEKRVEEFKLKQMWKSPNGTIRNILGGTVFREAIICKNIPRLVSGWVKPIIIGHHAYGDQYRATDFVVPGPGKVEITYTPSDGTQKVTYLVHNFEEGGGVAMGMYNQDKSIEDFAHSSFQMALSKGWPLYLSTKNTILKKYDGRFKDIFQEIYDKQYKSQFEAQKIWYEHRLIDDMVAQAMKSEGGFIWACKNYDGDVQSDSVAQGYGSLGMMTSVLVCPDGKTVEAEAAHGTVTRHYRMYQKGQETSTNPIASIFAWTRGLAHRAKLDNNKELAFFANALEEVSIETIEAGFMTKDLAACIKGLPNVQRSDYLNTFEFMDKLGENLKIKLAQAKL
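IDH1-R132H (0.5 ug/mL) preincubated 30 min with compound, then NADPH (0.016 mM) and alpha-KG (2 mM) added; 80 min at RT, pH 7.5. Remaining NADPH coupled via diaphorase/resazurin to fluorescence (540/590 nm); concentration-response curves normalized to no-enzyme control.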
Hits are given with their value; – = inactive; ? = inconclusive; · = no result shown. Unless noted, the call rests on the fitted dose curve; in most records, active means well fitted curve in the direction sought with a large enough effect; inconclusive means small, poorly fitted or top-dose-only effect, or another doubt; inactive means no such curve, though single readings can be large; an effect the other way counts as inactive or inconclusive.

SMILES | aSyn yeast inh | TDP43 rescue | LDHA inh | FUS yeast rescue | Abeta yeast res | IDH1 R132H inh
CCOC(=O)C1=C[C@@H](C(C)(C)C)N(S(=O)(=O)c2ccc(C)cc2)[C@H]1c1ccccc1 | – | – | – | – | – | ·
O=C(Nc1nnc(-c2ccc(Cl)cc2)o1)c1nc2ccccc2s1 | 17.8µM | ? | – | – | – | –
COc1ccc(CNC(=O)Cc2csc3ccccc23)cc1OC | · | – | – | – | – | ·
Cc1ccc(NC(=O)CSCC(=O)N(C)Cc2ccc(Cl)c(Cl)c2)cc1 | – | ? | – | · | – | –
CCCCn1c(=O)c2sccc2n(CC(=O)N(CC)c2ccccc2)c1=O | · | · | – | · | · | ·
C=CC[C@H](CC(=O)N(CCO)Cc1ccccc1)C(=O)N[C@H](COC(=O)[C@@H](CC=C)CC(=O)OC(C)(C)C)Cc1ccccc1 | – | – | – | 7.94µM | – | –
CCCCCCCCCCS(=O)(=O)N/N=C/c1ccc(O)cc1 | ? | 14.1µM | – | – | – | –
CCc1ccccc1S(=O)(=O)Cc1ccc(C(=O)NCCc2ccc(Cl)cc2)o1 | · | 35µM | – | ? | – | –
CCC(=O)Nc1nc2c(C)cc(NS(=O)(=O)c3cccc(Cl)c3C)cc2s1 | · | · | – | · | · | ·
CCN1CCCC1CN(Cc1cc2cc(C)ccc2[nH]c1=O)C(=O)Nc1ccccc1OC (stereo not given) | – | – | – | 22.4µM | – | –
Cc1ccc(-c2ccnc3nc(-n4cccc4)nn23)o1 | – | 35µM | – | – | – | –
COc1ccc2sc(-c3ccc(SC)cc3)c(C#CCO)c2c1 | – | – | – | – | – | –
CCOc1ccc(S(=O)(=O)c2cn(Cc3ccc(C)cc3)c3ccc(OC)cc3c2=O)cc1 | · | – | – | 15.8µM | – | –
CN(C1=C(NC(=O)c2ccc(Cl)cc2)C(=O)c2ccccc2C1=O)c1ccccc1 | – | 35µM | – | · | – | –
N=c1nc(-c2ccccc2)n(-c2ccccc2)s1 | – | · | -71 | · | · | ·
COc1ccccc1OCCCCn1c(C2CC(=O)N(c3ccccc3Cl)C2)nc2ccccc21 (stereo not given) | · | – | – | – | – | –
Cc1ccc(Cl)cc1-n1ncc2c(NC3CCCC3)ncnc21 | · | · | – | · | · | ·
CCOc1cc(C=O)ccc1OCc1ccccc1 | · | · | – | · | · | ·
COC(=O)c1ccc(CSc2nnc(Nc3ccccc3OC)s2)o1 | – | 18µM | – | – | – | –
COc1ccc(NC(C)=O)cc1NC(=O)/C=C/c1ccc2ccccc2n1 | · | · | – | · | · | ·
COc1ccc(-c2csc(Nc3ncccc3C)n2)cc1OC | – | 14µM | – | – | – | –
CCc1cccc(NC(=O)Cn2nc(-c3cc(C)ccc3C)ccc2=O)c1 | · | 28µM | – | ? | ? | –
Cc1ccc(C)c(S(=O)(=O)NCCc2csc(-c3ccc(Cl)cc3)n2)c1 | · | 22µM | – | – | – | –
COCCn1c(-n2nc(C)cc2C)nc2c1c(=O)n(Cc1cc(C)ccc1C)c(=O)n2C | · | · | – | · | · | ·
C=CCN1C(=O)C2(OCCCO2)c2cccc(C)c21 | – | – | – | – | – | –
SMILES | aSyn yeast inh | TDP43 rescue | LDHA inh | FUS yeast rescue | Abeta yeast res | IDH1 R132H inh
CCOC(=O)c1c(NC(=S)Nc2cccnc2)sc(C)c1C | – | 12.6µM | – | – | – | –
O=C(c1cnn(-c2ccc(F)cc2)c1-n1cccc1)N1CCN(c2ccccc2)CC1 | – | 14µM | – | – | – | –
CCOc1ccc(C2/C(=C(\O)c3ccc(C)c(F)c3)C(=O)C(=O)N2Cc2ccco2)cc1OC (stereo not given) | · | · | – | · | · | ·
COCc1cc(C)nc2sc(C(=O)OC)c(N)c12 | – | 13µM | – | – | – | –
N#Cc1ccc(C(=O)/C=C/c2cc3ccccc3nc2N2CCOCC2)cc1 | · | · | – | · | · | ·
CCOc1ccc(Nc2nc(-c3sc(NC(C)=O)nc3C)cs2)cc1 | · | · | – | · | · | ·
Cc1ccc(SCc2ccc(C(=O)Nc3nccs3)o2)cc1 | – | 13µM | – | – | ? | –
Cc1ccc(O)c(N/C=C/C(=O)C(C)(C)C)c1 | · | · | – | · | · | ·
COc1ccc(C(=O)Nc2nc(-c3cccs3)cs2)cc1 | – | – | – | · | – | –
O=C(Nc1ccc(OCc2ccccc2Cl)cc1)c1cccnc1 | – | 16µM | – | – | – | –
O=C(CSc1c2c(nc3cc(Cl)ccc13)CCCC2)N1CCN(c2ccccc2F)CC1 | · | 35µM | – | – | – | –
CCOC(=O)N1CCN(c2ncc3c(n2)CC(c2ccc(Cl)cc2)CC3=O)CC1 (stereo not given) | – | 13µM | – | – | – | –
O=C(O)CCCCCCCCc1cn(CCc2c[nH]c3ccccc23)nn1 | – | 12.6µM | – | – | – | –
COc1ccc(C(=O)N(Cc2cc3ccc(C)cc3[nH]c2=O)c2ccc(C)cc2)cc1OC | · | · | – | · | · | ·
COc1ccc(C2=CC(=O)C[C@H](c3ccc(OC)cc3)C2)cc1 | – | 14µM | – | ? | – | –
Cc1cc(=O)oc2cc(NC(=O)Cc3c(Cl)cccc3Cl)ccc12 | · | · | – | · | · | ·
COc1cc(/C=C/C(=O)Nc2cc(C(F)(F)F)ccc2Cl)cc(OC)c1OC | – | 22.4µM | – | – | – | –
CCOc1ccccc1N(CC(=O)N1CCN(C)CC1)S(=O)(=O)c1ccc(Cl)cc1 | · | · | – | · | · | ·
Cc1[nH]n(C(N)=S)c(=O)c1N=Nc1ccc(S(=O)(=O)N2CCCCCC2)cc1 | – | 4µM | – | – | – | –
S=C(N/N=C/c1ccc(Cl)cc1)N1CCOCC1 | – | ? | – | · | ? | –
COc1ccc(-c2cc(C(=O)N(C)Cc3ccc(F)cc3)c3ccccc3n2)cc1OC | – | 22µM | – | – | – | –
CC(C)Nc1ncnc2c1cnn2-c1ccccc1 | – | ? | – | – | – | –
CCC(C)Nc1nc(-c2cccc(OC)c2O)nc2ccccc12 (stereo not given) | – | 11µM | – | – | – | –
COc1ccc(OC)c(NC(=O)CSc2c3c(nc4ccccc24)CCCC3)c1 | · | – | – | – | – | –
COc1ccc2[nH]c(C(=O)NCC(=O)Nc3ccc4c(c3)OCCO4)cc2c1OC | · | · | – | · | · | ·
SMILES | aSyn yeast inh | TDP43 rescue | LDHA inh | FUS yeast rescue | Abeta yeast res | IDH1 R132H inh
Cc1ccc(NC(=O)Cc2cccs2)cc1Cl | – | 20µM | – | – | – | –
CC(C)C(=O)Nc1ccc(N2CCN(C(=O)c3cccs3)CC2)cc1 | – | – | – | – | – | –
Cc1c(C#N)c(NC(=O)CSc2nnnn2C2CCCC2)n(CC2CCCO2)c1C (stereo not given) | · | · | – | · | · | ·
Cc1nc(Nc2ccccc2)sc1-c1ccccc1 | – | 20µM | – | · | – | –
CC(C)NC(=O)NC(=O)COC(=O)C1COc2ccccc2O1 (stereo not given) | · | · | – | · | · | ·
Cc1ccc(N(C)C(=O)c2ccc3c(Cl)c4c(nc3c2)CCC4)cc1C | ? | 25.1µM | – | ? | – | –
